Measured values reported in ChEMBL document CHEMBL3433997, “St. Jude Leishmania screening dataset” (2016).

Tests used:
Assay type in all cases: functional
[1] = biological target: Solute carrier family 2, facilitated glucose transporter member 1 (Homo sapiens) (UniProt P11166); experiment: ST_JUDE_LEISH: Cytotoxicity at 2uM final concentration against transgenic Leishmania Mexicana promastigotes LmGLUT1 that are glucose transport deficient and complemented with the human glucose transporter GLUT1. Activity is measured by DNA content using SYBR green in vitro
[2] = biological target: Hexose transporter 1 (Plasmodium falciparum) (UniProt O97467); experiment: ST_JUDE_LEISH: Cytotoxicity at 2uM final concentration against transgenic Leishmania Mexicana promastigotes LmPfHT that are glucose transport deficient and complemented with the Plasmodium falciparum hexose transporter. Activity is measured by DNA content using SYBR green in vitro
[3] = biological target: Glucose transporter (Leishmania mexicana) (UniProt O61059); experiment: ST_JUDE_LEISH: Cytotoxicity at 2uM final concentration against transgenic Leishmania Mexicana promastigotes LmGT2 that are glucose transport deficient and complemented with the L. Mexicana glucose transporter 2. Activity is measured by DNA content using SYBR green in vitro

Chain of Solute carrier family 2, facilitated glucose transporter member 1 (Homo sapiens) (P11166 whole entry): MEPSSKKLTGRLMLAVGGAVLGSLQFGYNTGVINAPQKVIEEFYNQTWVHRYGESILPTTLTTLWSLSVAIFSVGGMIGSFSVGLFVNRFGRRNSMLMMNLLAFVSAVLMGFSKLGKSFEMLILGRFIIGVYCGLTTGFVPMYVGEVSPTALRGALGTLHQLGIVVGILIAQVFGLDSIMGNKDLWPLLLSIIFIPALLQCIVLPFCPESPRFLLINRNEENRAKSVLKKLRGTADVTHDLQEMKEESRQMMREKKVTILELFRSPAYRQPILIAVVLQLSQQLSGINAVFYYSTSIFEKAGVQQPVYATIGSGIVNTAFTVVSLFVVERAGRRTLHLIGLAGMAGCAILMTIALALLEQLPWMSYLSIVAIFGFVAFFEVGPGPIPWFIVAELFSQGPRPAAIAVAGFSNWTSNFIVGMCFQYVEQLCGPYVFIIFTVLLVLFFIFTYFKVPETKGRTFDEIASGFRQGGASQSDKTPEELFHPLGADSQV

Compound | inhibition [1] [%] | inhibition [2] [%] | inhibition [3] [%]
CNc1nc(Nc2ccccc2C)nc2ccccc12 | 33.8 | 34.3 | 18.3
COc1ccc2nccc([C@@H](O)CN3CCC(NCCc4c[nH]c5ccccc45)CC3)c2c1 | 9.59 | 11 | 7.8
CC(=O)NCCNc1nccc(N2CCc3ncnc(Nc4ccc(OCc5cccc(F)c5)c(Cl)c4)c3C2)n1 | 0.07 | -2.13 | -2.74
FC(F)(F)c1ccc2[nH]c(-c3ccc(-c4ccc(CN5CCN(c6cnccn6)CC5)cc4)cc3)nc2c1 | 12.9 | 10.6 | 7.09
CC[C@H]1CN(Cc2cccc(O)c2)CC[C@H]1CCCc1ccnc2ccc(O)cc12 | 4.31 | 4.23 | 3.98
N#Cc1ccc(NC(=O)Nc2ccc(OC(F)(F)F)cc2)cc1 | 2.17 | 1.59 | -0.05
COc1ccc(C2CCC(NCCCCNC(=O)c3ccc(NC(=O)c4ccc(Cl)cc4)cc3)CC2)cc1 (stereo unspecified) | 1.37 | 4.07 | 4.39
O=[N+]([O-])c1ccc2c(-c3ccccc3)c(-c3ccccc3)n(O)c2c1 | 2.37 | 3.54 | 0.3
CC(C)CNCc1ccc(OCc2cccc(COc3ccc(CNCC(C)C)cc3I)c2)c(I)c1 | 2.2 | 1.42 | 2.23
O=C(/C=C/c1ccc(Cl)c(Cl)c1)N1CCC(CCN2CCC(c3c[nH]c4cc5c(cc34)OCO5)CC2)CC1 | 0.05 | 0.01 | -0.27
COc1ccc2nc(-c3cc(-c4ccc(NC(=O)CN5CCOCC5)cc4)cnc3N)[nH]c2c1 | 17.5 | 44.4 | 11.7
c1cc2[nH]c(CCCc3nc4cc(C5=N[C@H]6CCCC[C@H]6N5)ccc4[nH]3)nc2cc1C1=N[C@@H]2CCCC[C@@H]2N1 | 0.97 | 1.75 | 0.34
